{"source": "PubChem BioAssay (NCATS)", "note": "Results filed as inconclusive are left out. The source made the active and inactive calls. Calls follow the shape of the full dose curve; tested in HEK293 reporter line. Potency is read from the fitted curve at half-maximal effect.", "data": [{"experiment": "qHTS for Inhibitors of the Functional Ribonucleoprotein Complex (vRNP) of Lassa (LASV) Arenavirus: Viability assay - alamar blue signal for LASV Primary Screen (AID 1347083); also: nearly all actives have a fitted effect of over 80% in size", "conditions": "cell viability, alamar blue fluorescence (LASV minigenome counter-screen); series mostly up to 57.5 µM", "values": [{"smiles": "CCCCCN=C(N)NN=Cc1c[nH]c2ccc(OC)cc12", "Potency": "6.11 µM (active)"}, {"smiles": "CC(=O)OCC(=O)[C@@]12OC(C)(C)O[C@H]1C[C@H]1[C@@H]3C[C@H](F)C4=CC(=O)C=C[C@]4(C)[C@@]3(F)[C@@H](O)C[C@@]12C", "Potency": "inactive"}, {"smiles": "CCN(CC)CCNC(=O)COc1ccc(Cl)cc1", "Potency": "inactive"}, {"smiles": "C[C@@H](Oc1ccc2[nH]nc(C=Cc3cnn(CCO)c3)c2c1)c1c(Cl)cncc1Cl", "Potency": "24.3 µM (active)"}, {"smiles": "CO[C@H]1C[C@@H]2CC[C@@H](C)[C@@](O)(O2)C(=O)C(=O)N2CCCC[C@@H]2C(=O)O[C@H]([C@H](C)C[C@@H]2CC[C@H](OP(C)(C)=O)[C@H](OC)C2)CC(=O)[C@H](C)C=C(C)[C@@H](O)[C@@H](OC)C(=O)[C@H](C)C[C@H](C)C=CC=CC=C1C", "Potency": "0.0109 µM (active)"}, {"smiles": "O=c1[nH]c(=O)n([C@H]2C[C@@H](O)[C@@H](CO)O2)cc1F", "Potency": "5.44 µM (active)"}, {"smiles": "O=C(O)CO", "Potency": "inactive"}, {"smiles": "CCC1=C[C@@H]2CN(C1)Cc1c([nH]c3ccccc13)[C@@](C(=O)OC)(c1cc3c(cc1OC)N(C)[C@@H]1[C@@](O)(C(=O)OC)[C@H](OC(C)=O)[C@]4(CC)C=CCN5CC[C@]31[C@@H]54)C2", "Potency": "0.306 µM (active)"}, {"smiles": "CNC1CCC(N(Cc2cccc(-c3ccncc3)c2)C(=O)c2sc3c(F)ccc(F)c3c2Cl)CC1", "note": "(stereo not given)", "Potency": "7.69 µM (active)"}, {"smiles": "C[C@H]1[C@H](O)O[C@@H]2O[C@@]3(C)CC[C@@H]4[C@H](C)CC[C@@H]1[C@@]24OO3", "Potency": "10 µM (active)"}, {"smiles": "Cc1cnc(Nc2ccc(N3CCN(C)CC3)cc2)nc1Nc1cccc(S(=O)(=O)NC(C)(C)C)c1", "Potency": "3.85 µM (active)"}, {"smiles": "CN(C)CCN1C(=O)c2cccc3cc(N)cc(c23)C1=O", "Potency": "7.69 µM (active)"}, {"smiles": "O=C(OCCOCCO)c1ccccc1Nc1cccc(C(F)(F)F)c1", "Potency": "inactive"}, {"smiles": "O=C1NC(=O)[C@@H](c2cn3c4c(cccc24)CCC3)[C@H]1c1c[nH]c2ccccc12", "Potency": "2.17 µM (active)"}, {"smiles": "C=C1C(=O)O[C@@H]2C[C@@H](C)[C@@H]3C=CC(=O)[C@@]3(C)[C@@H](OC(C)=O)[C@H]12", "Potency": "4.47 µM (active)"}, {"smiles": "O=C(c1ccc(F)c(F)c1Nc1ccc(I)cc1F)N1CC(O)([C@H]2CCCCN2)C1", "Potency": "8.63 µM (active)"}, {"smiles": "Cn1cc(-c2cnn3c(N)c(Br)c([C@H]4CCCNC4)nc23)cn1", "Potency": "1.22 µM (active)"}, {"smiles": "O=C(C=Cc1ccc(CN(CCO)CCc2c[nH]c3ccccc23)cc1)NO", "Potency": "1.37 µM (active)"}, {"smiles": "COc1cc(C)ccc1O", "Potency": "inactive"}, {"smiles": "C/C=C/c1ccc(OC(C)[C@@H](O)c2ccc(O)c(OC)c2)c(OC)c1", "note": "(stereo not given in full)", "Potency": "inactive"}, {"smiles": "Oc1cc(-c2nc(-c3ccccc3)[nH]c2-c2ccncc2)ccc1Cl", "Potency": "1.53 µM (active)"}, {"smiles": "CC[n+]1c(/C=C/C=C2/N(C)c3ccccc3C2(C)C)sc2ccccc21", "Potency": "1.58 µM (active)"}, {"smiles": "COC1C(O)C(C)OC(OC2CCC3(C)C(CCC4C3C(O)CC3(C)C(C5=CC(=O)OC5)CCC43O)C2)C1O", "note": "(stereo not given)", "Potency": "0.251 µM (active)"}, {"smiles": "COc1cc(C(=O)NC2CCN(C)CC2)ccc1Nc1ncc2c(n1)N(C1CCCC1)CCC(=O)N2C(C)C", "Potency": "27.3 µM (active)"}, {"smiles": "C=C1CCC2[C@](C)(CO)[C@H](O)CC[C@@]2(C)[C@@H]1/C=C/C1=CCOC1=O", "note": "(stereo not given in full)", "Potency": "inactive"}, {"smiles": "CC(=O)OC1CC2(O)C3CCC4CC(O)CCC4(C)C3CCC2(C)C1C1=CC(=O)OC1", "note": "(stereo not given)", "Potency": "0.282 µM (active)"}, {"smiles": "Clc1ccc(C2(c3ccc(-c4cn[nH]c4)cc3)CCNCC2)cc1", "Potency": "5.44 µM (active)"}, {"smiles": "CC(=O)OCC(=O)[C@@]12N=C(C)O[C@H]1C[C@H]1[C@@H]3CCC4=CC(=O)C=C[C@]4(C)[C@@H]3[C@@H](O)C[C@@]12C", "Potency": "inactive"}, {"smiles": "COc1cc(C(=S)N2CCOCC2)cc(OC)c1OC", "Potency": "inactive"}, {"smiles": "CC(Cc1ccccc1)(NC(=O)CN)c1ccccc1", "note": "(stereo not given)", "Potency": "inactive"}, {"smiles": "O=C(CC12CC3CC(CC(C3)C1)C2)Nc1cccc2nc(NCCNCCO)ccc12", "Potency": "21.7 µM (active)"}, {"smiles": "CNC(=O)c1ccccc1Nc1nc(Nc2ccc(N3CCOCC3)cc2OC)ncc1Cl", "Potency": "4.85 µM (active)"}, {"smiles": "Cc1nc(NC(=O)N2CCC[C@@H]2C(N)=O)sc1-c1ccnc(C(C)(C)C(F)(F)F)c1", "Potency": "10.9 µM (active)"}, {"smiles": "CN[C@@H]1C[C@H]2O[C@@](C)([C@H]1OC)n1c3ccccc3c3c4c(c5c6ccccc6n2c5c31)C(=O)N[C@H]4O", "Potency": "0.355 µM (active)"}, {"smiles": "O=C1NC2C(=CC(O)C(O)C2O)c2cc3c(cc21)OCO3", "note": "(stereo not given)", "Potency": "0.199 µM (active)"}]}]}
